Results as given in ChEMBL document CHEMBL3433997, “St. Jude Leishmania screening dataset” (2016).

Assays:
Format in all cases: functional
[1] = biological target: Solute carrier family 2, facilitated glucose transporter member 1 (Homo sapiens) (UniProt P11166); assay: ST_JUDE_LEISH: Cytotoxicity at 2uM final concentration against transgenic Leishmania Mexicana promastigotes LmGLUT1 that are glucose transport deficient and complemented with the human glucose transporter GLUT1. Activity is measured by DNA content using SYBR green in vitro
Solute carrier family 2, facilitated glucose transporter member 1 (Homo sapiens), sequence (P11166 whole entry): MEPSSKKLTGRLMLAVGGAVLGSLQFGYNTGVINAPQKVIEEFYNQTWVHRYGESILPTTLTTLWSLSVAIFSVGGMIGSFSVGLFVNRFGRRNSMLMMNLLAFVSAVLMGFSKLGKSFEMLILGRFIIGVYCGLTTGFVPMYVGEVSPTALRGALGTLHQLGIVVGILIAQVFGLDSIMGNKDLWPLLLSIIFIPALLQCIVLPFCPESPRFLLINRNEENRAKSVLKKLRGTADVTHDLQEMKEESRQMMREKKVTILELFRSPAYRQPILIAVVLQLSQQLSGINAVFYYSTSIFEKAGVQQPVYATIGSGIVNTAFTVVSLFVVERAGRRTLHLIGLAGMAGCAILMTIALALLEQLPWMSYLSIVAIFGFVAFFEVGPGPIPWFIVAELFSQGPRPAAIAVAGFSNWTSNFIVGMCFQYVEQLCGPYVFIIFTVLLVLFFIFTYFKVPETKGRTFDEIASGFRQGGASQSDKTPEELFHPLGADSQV

[2] = biological target: Hexose transporter 1 (Plasmodium falciparum) (UniProt O97467); assay: ST_JUDE_LEISH: Cytotoxicity at 2uM final concentration against transgenic Leishmania Mexicana promastigotes LmPfHT that are glucose transport deficient and complemented with the Plasmodium falciparum hexose transporter. Activity is measured by DNA content using SYBR green in vitro
[3] = biological target: Glucose transporter (Leishmania mexicana) (UniProt O61059); assay: ST_JUDE_LEISH: Cytotoxicity at 2uM final concentration against transgenic Leishmania Mexicana promastigotes LmGT2 that are glucose transport deficient and complemented with the L. Mexicana glucose transporter 2. Activity is measured by DNA content using SYBR green in vitro

| SMILES | inhibition [1] | inhibition [2] | inhibition [3] |
| --- | --- | --- | --- |
| CCc1cc(NC2CCN(C)CC2)nc(Nc2ccc(C)cc2)n1 | 7.94% | 4.93% | -1.22% |
| CN1CCN(CCCN(Cc2csc(-c3ccc(CNCc4ccccc4)cc3)n2)S(=O)(=O)c2ccccc2)CC1 | 12.2% | 15.3% | 4.53% |
| COc1cc(C(=O)N2CCOC(CCN3CCC(c4ccc(Cl)cc4)CC3)(c3ccc(Cl)c(Cl)c3)C2)cc(OC)c1OC (centres undefined) | 12.4% | 11.2% | 13.7% |
| COc1ccccc1C(C)NCC(=O)Nc1ccccc1Sc1ccccc1 (centres undefined) | 0.18% | 0.01% | 1.44% |
| CNCc1ccc2nc(-c3coc(Cc4cc(Cl)ccc4OCC(C)C)n3)[nH]c2c1 | 6.56% | 4.9% | 3.77% |
| CC(C)Sc1nc(-c2ccccc2)nc2c1COC(C)(C)C2 | -2.07% | -2.02% | -4.12% |
| O=C(Nc1ccc(F)cc1)c1nc2ccccc2nc1Cl | 4.1% | 3.68% | 4.22% |
| COc1ccc(CN2CCC(N3CCc4cc(NC(=O)c5cc(C)on5)ccc43)C2)cc1Cl (centres undefined) | -0.2% | -3.51% | 0.69% |
| COc1cc(C=CC(=O)N2CCC(CCN3CCC(c4c[nH]c5ccccc45)CC3)CC2)cc(OC)c1 | 4.99% | 6.56% | 3.47% |
| N#Cc1ccc2c(c1)CCN(CCC1CCC(NC(=O)/C=C/c3cccc4ccccc34)CC1)CC2 (centres undefined) | 4.36% | 9.02% | 2.63% |
| CCOc1cc(NC(=O)Nc2ccnc3ccccc23)cc(OC)c1 | 12.6% | 10.5% | 7.94% |
| CCOc1ccc2nc3cc([N+](=O)[O-])ccc3c(N)c2c1 | 6.85% | 7.59% | 2.01% |
| CC1CCCN(Cc2c(O)ccc3c(O)c(-c4nc5ccccc5s4)c(=N)oc23)C1 (centres undefined) | 3.47% | 8.25% | 0.96% |
